These results are taken from PubChem BioAssay.

SMILES strings stand for the structures.

For this experiment, the target named is NADPH oxidase 5 (Homo sapiens) (UniProt Q96PH1). Briefly: compounds shifting NOX5 Amplex Red fluorescence – cell-based, HEK293-NOX5, NOX inhibitor project, primary screen (AID 1161). The following applies: HEK293-NOX5, ionomycin, 45 min, higher = more signal.
Chain of NADPH oxidase 5 (Homo sapiens) (Q96PH1 whole entry, looked up): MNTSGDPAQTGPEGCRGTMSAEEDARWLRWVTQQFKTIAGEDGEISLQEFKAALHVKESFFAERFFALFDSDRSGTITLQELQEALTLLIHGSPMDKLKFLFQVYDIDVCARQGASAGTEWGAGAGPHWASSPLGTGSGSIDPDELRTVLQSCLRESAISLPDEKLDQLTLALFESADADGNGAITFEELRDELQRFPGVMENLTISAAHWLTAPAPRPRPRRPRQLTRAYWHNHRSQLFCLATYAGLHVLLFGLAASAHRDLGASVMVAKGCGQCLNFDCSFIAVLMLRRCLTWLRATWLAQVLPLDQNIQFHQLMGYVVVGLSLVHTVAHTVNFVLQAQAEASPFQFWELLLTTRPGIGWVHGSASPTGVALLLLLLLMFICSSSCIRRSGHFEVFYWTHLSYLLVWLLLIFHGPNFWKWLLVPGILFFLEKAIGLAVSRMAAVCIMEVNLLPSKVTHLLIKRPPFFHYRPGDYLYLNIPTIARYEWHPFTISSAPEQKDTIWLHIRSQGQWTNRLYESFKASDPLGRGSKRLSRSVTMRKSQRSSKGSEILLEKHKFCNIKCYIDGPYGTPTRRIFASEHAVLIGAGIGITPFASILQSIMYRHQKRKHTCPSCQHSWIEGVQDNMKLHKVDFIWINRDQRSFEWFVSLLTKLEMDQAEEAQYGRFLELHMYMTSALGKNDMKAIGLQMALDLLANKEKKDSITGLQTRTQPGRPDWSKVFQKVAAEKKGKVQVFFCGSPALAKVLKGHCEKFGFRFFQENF
Take `COc1cc2c(cc1O)C(C1CC1)N(Cc1cc3c(cc1Br)OCO3)CC2` (stereo not given): the z-score was -4.81.

Regarding `C=C(CCCC)C(=O)CC[C@H](OC(C)=O)c1cccc(OCCO)c1`, the z-score is -2.8.

For the compound `C=CC[C@]1(C(=O)N2CCCCC2)N=C(c2ccc(OCCCO)cc2)O[C@H]1c1ccccc1`, the z-score is -1.71.

As for `COCCOC(=O)N1C(=O)[C@@]2(c3cc(C#CCCO)ccc31)[C@H](C(=O)N1CCN(c3ncccn3)CC1)[C@H]1C(=O)O[C@H](c3ccccc3)[C@H](c3ccccc3)N1[C@@H]2c1ccccc1OCCO`, the z-score is 0.437.

`COCCOC(=O)N1C(=O)[C@@]2(c3cc(C#CCCO)ccc31)[C@H](C(=O)N1CCc3cc(OC)c(OC)cc3C1)[C@H]1C(=O)O[C@H](c3ccccc3)[C@H](c3ccccc3)N1[C@@H]2c1ccc(O)cc1`: the z-score is 1.29.

As to `CCCCN1CC=CC23O[C@@H]4/C=C\CCC(C)OC(=O)C4[C@H]2C(=O)N(CCCCCO)[C@@H]3C1=O` (stereo not given in full), the z-score came to 1.21.

For the compound `C=CCN1C(=O)[C@@]2(O[C@@H](CCO)[C@H]([Si](C)(C)c3ccc(OC)cc3)[C@H]2C)c2cc(NC(=O)c3ccc(OC)cc3)ccc21`, the z-score was -0.695.

In the case of `CC(=O)n1cc(C(O)C2C=CC3C(=O)N(C)C(=O)C3N2Nc2ccccc2)c2ccccc21` (stereo not given), the z-score was -2.78.

Turning to `Cc1ccc(C(C)CC(O)C2C=CC3C(=O)N(c4ccccc4)C(=O)C3N2Nc2ccc([N+](=O)[O-])cc2)o1` (stereo not given), the z-score was -1.27.

In the case of `[N-]=[N+]=NCc1ccccc1[C@H]1OC(c2ccc(OCCCO)cc2)=N[C@@]1(Cc1ccccc1)C(=O)NCc1ccccc1`, the z-score was -0.549.

On to `COc1ccc([Si](C)(C)[C@@H]2[C@@H](CCO)O[C@]3(C(=O)N(Cc4ccc(N5C(=O)COc6ccccc65)cc4)c4ccccc43)[C@H]2C)cc1`, for which the z-score was determined as 1.38.

Consider `CN(C)CCCNC(=O)[C@@]1(C)c2ccccc2C(=O)N(Cc2cc(F)cc(C(F)(F)F)c2)[C@H]1c1ccc(CO)cc1`, for which the z-score was found to be 0.463.

In the case of `C=C(COC)/C(=C/C[C@@H](OC(C)=O)c1ccc(OCCO)cc1)c1cc(C(=O)OC)ccc1OC`, the z-score was -1.57.

With `CCCC[C@@H]1C[C@H]1[C@@H](NC(=O)c1ccco1)c1ccc(Cl)cc1`, the z-score was found to be 0.0234.

As to `CC1CC/C=C\[C@H]2OC34C=CCN(Cn5nnc6ccccc65)C(=O)[C@H]3N(C(CO)C(C)C)C(=O)[C@@H]4C2C(=O)O1` (stereo not given in full), the z-score was 2.22.

Consider `[N-]=[N+]=Nc1ccccc1[C@H]1OC(c2ccc(OCCCO)cc2)=N[C@@]1(Cc1ccccc1)C(=O)O`, for which the z-score is 1.75.

Turning to `O=C1C2C=CC(C(O)C(c3ccccc3)c3ccccc3)N(n3cnnc3)C2C(=O)N1Cc1ccccc1` (stereo not given), the z-score was -0.766.

With `CN1C(=O)C2C=CC(C(O)Cc3ccccc3)N(Nc3ccccc3)C2C1=O` (stereo not given), the z-score was -3.59.

Consider `NC(=O)[C@@H]1[C@H]2C(=O)O[C@H](c3ccccc3)[C@H](c3ccccc3)N2[C@H](c2ccc(O)cc2)[C@@]12C(=O)Nc1ccc(C#CC3(O)CCCCCC3)cc12`, for which the z-score is -0.125.

With `COCCOC(=O)N1C(=O)[C@@]2(c3cc(C#Cc4ccc(OC)cc4)ccc31)[C@H](C(=O)N1CCCCCCC1)[C@H]1C(=O)O[C@H](c3ccccc3)[C@H](c3ccccc3)N1[C@@H]2c1ccc(OCCO)cc1`, the z-score was -0.169.

Turning to `CCOC(=O)C[C@H]1[C@H](OC(=O)Cc2ccc3c(c2)OCO3)[C@@H](NC(=O)c2ccc(-c3ccccc3)cc2)c2cc(OCCCO)ccc2N1C(=O)Cc1ccc(OC)cc1`, the z-score is 2.24.

As for `O=C1[C@H]2C=C(Br)[C@H](C[C@@H]2c2ccccc2)[C@@]12CO2`, the z-score was -0.855.

In the case of `CCOC(=O)[C@H]1C/C=C/C[C@H](C(=O)OCC)C(=O)O[C@H]2[C@@H](OC)O[C@H](CO)[C@@H](OC(=O)Nc3ccc(C#N)cc3)[C@@H]2OC1=O`, the z-score worked out at 1.4.

In the case of `COC(=O)C(CC#Cc1ccc2c(c1)[C@]1(C(=O)N2)[C@H](c2ccc(O)cc2)N2[C@H](c3ccccc3)[C@H](c3ccccc3)OC(=O)[C@H]2[C@@H]1C(=O)Nc1nc2ccccc2s1)C(=O)OC`, the z-score came out at 2.21.

On to `COc1ccc(C(O)C2C=CC3C(=O)NC(=O)C3N2Nc2ccccn2)cc1` (stereo not given), for which the z-score was -1.99.

On to `C#CCN(CC1=CCCCC1)[C@H](c1ccccc1Br)[C@@H](O)Cc1ccccc1`, for which the z-score is -1.45.

For the compound `CC(C)OC(=O)C=C1C[C@@H](c2ccccc2C(F)(F)F)O[C@@H](c2ccccc2C(F)(F)F)O1`, the z-score is -0.774.

As to `COCCCNC(=O)[C@@]1(Cc2ccccc2N=[N+]=[N-])N=C(c2ccc(OCCCO)cc2)O[C@H]1c1ccccc1N=[N+]=[N-]`, the z-score is -2.22.

`O=C1C2C=CC(C(O)C3CCCCC3)N(Nc3ccc([N+](=O)[O-])cc3)C2C(=O)N1c1ccccc1` (stereo not given): the z-score is -4.06.

As for `COCC(=C=CC[C@@H](O)c1ccccc1OCCO)C[C@@H](O)c1cc(Cl)cc(Cl)c1O`, the z-score was -2.07.

For `O=C1c2ccccc2[C@](Cc2ccccc2I)(C(=O)NC2CC2)[C@H](c2ccc(CO)cc2)N1Cc1ccccc1`, the z-score was -0.768.

Regarding `CCOC(=O)C[C@H]1[C@H](OC(=O)Cc2ccc3c(c2)OCO3)[C@@H](NC(=O)c2ccc3ccccc3c2)c2cc(OCCCO)ccc2N1C(=O)c1ccccc1`, the z-score is -2.56.

With `C=CCNC(=O)[C@H]1[C@@H]2C(=O)O[C@@H](c3ccccc3)[C@@H](c3ccccc3)N2[C@@H](c2ccc(OCCO)cc2)[C@]12C(=O)N(C(=O)OCCOC)c1ccccc12`, the z-score is -1.51.

Take `CCOC(=O)C[C@H]1[C@H](OC(=O)Cc2ccc3c(c2)OCO3)[C@@H](NC(=O)c2ccc(-c3ccccc3)cc2)c2cc(OCCCO)ccc2N1C(=O)c1ccc2ccccc2n1`: the z-score is -1.21.

On to `C=CCN1C(=O)[C@]2(O[C@H](CCO)[C@@H]([Si](C)(C)c3ccc(OC)cc3)[C@@H]2C)c2cc(N3C(=O)c4cccc5cccc3c45)ccc21`, for which the z-score was 0.0361.
